Assay outcomes as filed in PubChem BioAssay.
The list is not random: actives were taken first. Their share in the collection is about 1.2%.
Avidin bead fluor: compound fluoresces at 488/530 nm on avidin beads; compound fluorescence 488/530 nm, flow cytometry; hits give high values; fluorescence (KMESF) at 10 µM; 220,000 tested, 0.38% active; AID 1775; in the data active means fluorescence above about 47
RGS4-Gao reg: human RGS4-Galphao interaction regulation; AID 1415; Multiplexed bead flow cytometry, RGS4-Galphao binding; actives lie on both sides; P09471; binding response (% of control), % at 10 µM; 220,000 tested, 0.33% active; in the data active means binding response below about 49% or above about 150%; inactive means in between;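 further: fluorescent Galphao activated with aluminum fluoride binding bead-coupled RGS4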
Target sequence (P09471 whole entry, looked up): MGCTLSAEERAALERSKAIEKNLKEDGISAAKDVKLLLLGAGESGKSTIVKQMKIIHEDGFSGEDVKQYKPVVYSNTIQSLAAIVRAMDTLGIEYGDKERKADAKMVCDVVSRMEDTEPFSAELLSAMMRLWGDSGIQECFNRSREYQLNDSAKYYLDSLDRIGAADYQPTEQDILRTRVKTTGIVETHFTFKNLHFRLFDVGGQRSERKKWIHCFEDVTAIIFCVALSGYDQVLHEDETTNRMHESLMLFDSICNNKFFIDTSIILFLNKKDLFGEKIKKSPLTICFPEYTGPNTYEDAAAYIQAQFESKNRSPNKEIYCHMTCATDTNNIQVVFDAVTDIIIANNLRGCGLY
RGS16-Gao: regulators of human RGS16-Galphao interaction. O15492+P09471. bead-based flow cytometry RGS16-Galphao binding, fluorescence; actives lie on both sides. binding response (% of control), % at 10 µM. 220,000 tested, 0.38% active;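 further: Galphao activated by GDP with aluminum fluoride before binding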
GSH fluor: GSH bead compound fluorescence profile; GSH beads flow cytometry, compound fluorescence 488/530 nm; hits give high values; fluorescence (KMESF) at 10 µM; 190,000 tested, 0.25% active; in the data active means fluorescence above about 89;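 further: glutathione beads carrying GST-tagged Bcl family fusion proteins plus one bare bead set; values are compound well signal with DMSO vehicle wells as background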
RGS8-Gao: modulates binding of RGS8 to human Galphao | P09471 | multiplexed bead flow cytometry; actives lie on both sides | response (percent of control binding), % at 10 µM | 220,000 tested, 0.34% active | AID 1423; in the data active means response below about 60% or above about 140%; inactive means in between;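 further: Galphao activated as the GDP aluminium fluoride complex binding bead-coupled RGS8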
RGS7-Gao reg: human RGS7-Galphao interaction regulation. P09471. Multiplexed bead flow cytometry, RGS7-Galphao binding; actives lie on both sides. binding response (% of control), % at 10 µM. 220,000 tested, 0.35% active; in the data active means binding response below about 49% or above about 150%;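 further: fluorescent Galphao held in activated GDP-AlF4 state binding bead-coupled RGS7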
RGS4-Gao HTS: modulates binding between human RGS4 and Galphao; shares compounds with RGS16-Gao; multiplexed bead flow cytometry, RGS–Galpha-o binding; RGS4–Galpha-o binding response, % at 10 µM; 1,600 tested, 99% active; AID 1504;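 further: fluorescently labeled Galpha-o bound to GDP with aluminium fluoride binding biotinylated RGS beads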
Biotin-avidin: counter-screen: compounds disrupting biotin binding to avidin beads | shares compounds with RGS16-Gao | streptavidin beads, fluorescein-biotin binding, flow cytometry | inhibition, % at 10 µM | 1,700 tested, under 10 active | AID 1783;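 active means inhibition above 50%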;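 further: median green fluorescence of gated singlet beads compared with DMSO control wells; 0% = DMSO wells and 100% = complete loss of bead fluorescence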
RGS8-Gao confirm: RGS8-Galphao interaction regulation, single point confirmation | shares compounds with RGS16-Gao | bead-based flow cytometry RGS8-Galphao binding, fluorescence; actives lie on both sides | binding response (% of control), % at 10 µM | 1,700 tested, 3% active | AID 1836; in the data active means binding response below about 72% or above about 130%; inactive means in between;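 further: Galphao activated as GDP AlF4 complex before binding bead RGS8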
RGS7-Gao single: confirmation of regulators of human RGS7-Galphao interaction | AID 1837 | shares compounds with RGS16-Gao | bead-based flow cytometry RGS7-Galphao binding; actives lie on both sides | response (percent of control binding), % at 10 µM | 1,700 tested, 7.8% active; in the data active means response below about 75% or above about 130%; inactive means in between;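 further: fluorescent Galphao activated with GDP and aluminum fluoride binding bead-coupled RGS7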
RGS16-Gao single: confirmation of regulators of human RGS16-Galphao interaction. shares compounds with RGS16-Gao. bead-based flow cytometry, RGS16-Galphao binding; actives lie on both sides. response (% of control binding), % at 10 µM. 1,700 tested, 4% active. AID 1838; in the data active means response below about 74% or above about 130%; inactive means in between;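 further: Galphao activated as the GDP aluminium fluoride complex binding bead-coupled RGS16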
RGS4-Gao confirm: RGS4-Galphao interaction regulation, single point confirmation | AID 1840 | RGS4-Galphao binding, multiplexed bead flow cytometry; actives lie on both sides | 1,700 tested, 4% active | shares compounds with RGS16-Gao | binding response (% of control), % at 10 µM; in the data active means binding response below about 74% or above about 130%; inactive means in between
RGS19-Gao conf: confirmation of regulators of human RGS19-Galphao interaction. shares compounds with RGS16-Gao. bead-based flow cytometry RGS19-Galphao binding; actives lie on both sides. response (percent of control binding), % at 10 µM. 1,700 tested, 5% active. AID 1841; in the data active means response below about 50% or above about 160%; inactive means in between;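 further: 100% = no compound control and 0% = blank background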
* marks the source's active call; other numbers are inactive results; ? = inconclusive; / = not tested or not shown; [ ] = remark or other dose. Unless noted, how the calls were made is not given here.

SMILES	Avidin bead fluor	RGS4-Gao reg	RGS16-Gao	GSH fluor	RGS8-Gao	RGS7-Gao reg	RGS4-Gao HTS	Biotin-avidin	RGS8-Gao confirm	RGS7-Gao single	RGS16-Gao single	RGS4-Gao confirm	RGS19-Gao conf
COc1cccc(C2(O)CCN(Cc3ccncc3)CC2)c1	11	99	103	20	100	96	/	/	/	/	/	/	/
CC1CN(c2ccc([N+](=O)[O-])cc2Cl)CCN1 (stereo unspecified)	/	11*	1.8*	15	9.2*	7.2*	/	-2	98	90	92	95	80
COc1ccc(C(=O)C2(C)N(O)C(C)C(c3cccs3)=[N+]2[O-])cc1 (stereo unspecified)	4	102	96	28	103	97	/	/	/	/	/	/	/
CC1C(c2cccs2)=[N+]([O-])C(C)(C(=O)c2cccs2)N1O (stereo unspecified)	4	157*[activator]	160	10	147*[activator]	159*[activator]	/	0	99	93	95	97	77
CN1CCN(c2ccc([N+](=O)[O-])cc2Cl)CC1	2	78	97	19	55*	49*	78*	0	105	103	102	100	111
CCn1c(O)c(/C=N/N2CCOCC2)c(=O)n(CC)c1=S	7	93	14*	37	75	88	93*	/	/	/	/	/	/
[N-]=[N+]=NC1C[C@H](n2ccc(=O)[nH]c2=O)O[C@@H]1CO (stereo partly specified)	10	101	97	23	101	103	/	/	/	/	/	/	/
CCN(CC)P(=O)(c1n(CC)cc[n+]1CC)N(CC)CC	8	98	97	16	97	?	/	/	/	/	/	/	/
